In PubChem BioAssay:
Calls of active or inactive are those of the source.

What was measured:
[1] = optical density shifts of acrAB sulA E. coli – strain DRC41, OD650, 48 h, E. coli filamentation inducer project, primary screen (AID 1152); settings: higher = more signal, called active from +8 up or from −8 down;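 further: E. coli MC1000 strain DRC41 lacking acrAB efflux pump and sulA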
[2] = probe aLefty1 binding on compound microarray – biochemical, small-molecule microarray, 635/667 nm fluorescence, primary screen (AID 1153); settings: higher = more signal;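 further: score merges spot fluorescence with signal-to-noise ratio from the scanned slide images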
[3] = plasmodial surface anion channel blockers, osmotic lysis – cell-based, P. falciparum Indochina, OD700, 1 h, primary screen (AID 1154); settings: P. falciparum Indochina infected RBC osmotic lysis, higher = more signal, called active from +8 up or from −8 down
[4] = plasmodial surface anion channel blockers, osmotic lysis – cell-based, P. falciparum Indochina, OD700, 2 h, primary screen (AID 1155);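 further: lysis reports solute entry through the parasite surface anion channel PSAC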; settings: P. falciparum Indochina infected erythrocytes, higher = more signal, called active from +8 up or from −8 down
[5] = changes in parasitized red cell lysis, either direction – P. falciparum Indochina, OD700, 3 h, PSAC antagonist project, primary screen (AID 1156); settings: P. falciparum-infected erythrocytes, osmotic lysis, higher = more signal, called active from +8 up or from −8 down
[6] = plasmodial surface anion channel blockers, osmotic lysis – cell-based, P. falciparum Indochina, OD700, 18 h, primary screen (AID 1157); settings: P. falciparum Indochina infected erythrocytes, osmotic lysis OD700, 18 h; higher = more signal, called active from +8 up or from −8 down
[7] = S6 kinase pathway phospho-S6 level changes – cell-based, A549, cytoblot, luminescence, serum-stimulated, primary screen (AID 1158); settings: 5 h, higher = more signal;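 further: serum-stimulated A549 lung adenocarcinoma cells; signal is phosphorylated S6 detected by cytoblot immunostaining with HRP secondary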
[8] = molecular target: NADPH oxidase 2 (Homo sapiens) (UniProt P04839); assay: compounds shifting NOX2 Amplex Red fluorescence – cell-based, HEK293-NOX2, PMA-stimulated, NOX inhibitor project, primary screen (AID 1159); settings: 45 min, higher = more signal, called active from +8 up or from −8 down; further: test concentration not given here
[9] = molecular target: NADPH oxidase 4 (Homo sapiens) (UniProt Q9NPH5); assay: compounds shifting NOX4 Amplex Red fluorescence – cell-based, HEK293-NOX4, tetracycline-induced, NOX inhibitor project, primary screen (AID 1160); settings: HEK293-NOX4, Amplex Red H2O2 fluorescence, 45 min; higher = more signal, called active from +8 up or from −8 down
[10] = molecular target: NADPH oxidase 5 (Homo sapiens) (UniProt Q96PH1); assay: compounds shifting NOX5 Amplex Red fluorescence – cell-based, HEK293-NOX5, NOX inhibitor project, primary screen (AID 1161); settings: HEK293-NOX5, ionomycin, 45 min, higher = more signal
NADPH oxidase 5 (Homo sapiens), sequence (Q96PH1 whole entry, looked up): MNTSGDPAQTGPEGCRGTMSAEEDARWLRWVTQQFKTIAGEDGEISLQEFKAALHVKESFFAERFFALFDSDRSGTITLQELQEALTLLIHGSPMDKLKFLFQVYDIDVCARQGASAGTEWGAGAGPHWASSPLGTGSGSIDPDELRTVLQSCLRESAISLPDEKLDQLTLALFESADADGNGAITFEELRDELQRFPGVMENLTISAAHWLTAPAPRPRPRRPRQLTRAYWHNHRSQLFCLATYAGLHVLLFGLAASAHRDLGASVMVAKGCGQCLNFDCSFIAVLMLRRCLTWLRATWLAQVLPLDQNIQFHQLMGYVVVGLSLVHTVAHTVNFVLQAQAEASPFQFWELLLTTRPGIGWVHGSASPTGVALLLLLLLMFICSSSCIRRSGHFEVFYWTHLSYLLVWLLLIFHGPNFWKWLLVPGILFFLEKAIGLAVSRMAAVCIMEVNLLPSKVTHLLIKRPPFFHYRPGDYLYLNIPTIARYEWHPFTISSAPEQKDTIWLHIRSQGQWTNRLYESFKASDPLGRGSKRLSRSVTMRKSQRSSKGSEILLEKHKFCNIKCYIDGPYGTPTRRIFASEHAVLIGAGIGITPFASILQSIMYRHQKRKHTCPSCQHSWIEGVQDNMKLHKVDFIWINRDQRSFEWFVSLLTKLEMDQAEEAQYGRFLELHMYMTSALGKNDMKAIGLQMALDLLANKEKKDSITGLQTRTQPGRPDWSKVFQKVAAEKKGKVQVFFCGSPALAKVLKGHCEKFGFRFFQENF

NADPH oxidase 2 (Homo sapiens), sequence (P04839 whole entry, looked up): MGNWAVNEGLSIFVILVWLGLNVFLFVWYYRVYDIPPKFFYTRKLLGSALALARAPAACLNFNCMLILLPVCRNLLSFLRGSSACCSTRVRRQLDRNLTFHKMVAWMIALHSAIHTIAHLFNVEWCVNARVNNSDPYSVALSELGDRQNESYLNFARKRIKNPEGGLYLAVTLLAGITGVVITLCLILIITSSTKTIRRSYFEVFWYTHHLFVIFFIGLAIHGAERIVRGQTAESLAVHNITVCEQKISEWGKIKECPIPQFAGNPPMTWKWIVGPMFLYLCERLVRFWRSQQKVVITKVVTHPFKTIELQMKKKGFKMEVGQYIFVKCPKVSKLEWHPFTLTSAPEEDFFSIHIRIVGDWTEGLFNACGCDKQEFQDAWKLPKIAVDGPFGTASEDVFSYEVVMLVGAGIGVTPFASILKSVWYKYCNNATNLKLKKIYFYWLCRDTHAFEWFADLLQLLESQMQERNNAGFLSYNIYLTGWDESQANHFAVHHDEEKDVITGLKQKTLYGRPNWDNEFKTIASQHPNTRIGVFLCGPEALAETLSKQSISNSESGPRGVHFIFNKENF
NADPH oxidase 4 (Homo sapiens), sequence (Q9NPH5 whole entry, looked up): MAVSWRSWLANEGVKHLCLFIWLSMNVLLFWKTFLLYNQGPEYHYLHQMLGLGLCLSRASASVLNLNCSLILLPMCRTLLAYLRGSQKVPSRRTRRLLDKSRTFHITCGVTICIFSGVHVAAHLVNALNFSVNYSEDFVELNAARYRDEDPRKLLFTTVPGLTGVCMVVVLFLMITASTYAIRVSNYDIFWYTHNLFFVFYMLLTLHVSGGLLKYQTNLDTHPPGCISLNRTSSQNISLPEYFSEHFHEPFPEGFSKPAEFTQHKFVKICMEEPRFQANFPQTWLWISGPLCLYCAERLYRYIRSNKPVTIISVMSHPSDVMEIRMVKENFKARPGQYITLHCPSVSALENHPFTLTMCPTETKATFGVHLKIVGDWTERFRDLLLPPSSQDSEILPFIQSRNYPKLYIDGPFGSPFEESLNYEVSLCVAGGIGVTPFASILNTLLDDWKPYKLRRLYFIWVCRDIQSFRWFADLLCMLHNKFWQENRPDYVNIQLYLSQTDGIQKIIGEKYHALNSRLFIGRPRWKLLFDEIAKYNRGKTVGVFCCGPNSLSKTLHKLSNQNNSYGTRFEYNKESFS

Compound | z-score [1] | composite z-score [2] | z-score [3] | z-score [4] | z-score [5] | z-score [6] | z-score [7] | z-score [8] | z-score [9] | z-score [10]
CCOC(=O)[C@H](CC(C)C)NC(=O)CCC1CC(OC(=O)NCc2ccc3c(c2)OCO3)CC2(CCCC(COC(=O)NCCc3ccccc3OC)O2)O1 (stereo not given in full) | -1.08 (inactive) | 0.0437 | -1.67 (inactive) | -0.213 (inactive) | -1.01 (inactive) | -0.143 (inactive) | -0.116 | 0.0807 (inactive) | 0.886 (inactive) | 1.24
CC(C)=NOC(C)CN1CCCc2nc(C)c(C)cc21 (stereo not given) | -0.477 (inactive) | -0.012 | 0.421 (inactive) | 0.774 (inactive) | 0.175 (inactive) | 0.539 (inactive) | -0.558 | -0.369 (inactive) | -0.141 (inactive) | -0.281
CCOC(=O)CCN1C(=O)[C@H]2[C@@H]3C(=CC[C@H]2C1=O)C(=O)[C@H]1O[C@H]1[C@H]3O | 0.244 (inactive) | -0.284 | 3.05 (inactive) | 0.673 (inactive) | 0.587 (inactive) | 0.254 (inactive) | 0.642 | 0.955 (inactive) | 0.35 (inactive) | 0.38
COc1ccc(O[C@H]2C=C[C@@H](c3ccccc3)O[C@@H]2CON=C2c3cc(OC)ccc3O[C@H](c3cccc(OC)c3)[C@H]2O)cc1 | -1.41 (inactive) | -0.237 | 4.7 (inactive) | 1.12 (inactive) | -0.392 (inactive) | 0.442 (inactive) | -1.1 | -0.0682 (inactive) | 0.264 (inactive) | 0.562
CC(=O)OC[C@H]1O[C@H](C#CCCc2ccccc2)C=C[C@@H]1OC(C)=O | -0.2 (inactive) | 0.233 | 1.43 (inactive) | 0.317 (inactive) | 0.182 (inactive) | 0.148 (inactive) | -0.427 | -1.58 (inactive) | 1.39 (inactive) | 1.07
CON=C(C)CCN1CCCc2nc(C)c(C)cc21 | -2.33 (inactive) | -0.0601 | 1.03 (inactive) | 0.498 (inactive) | 0.619 (inactive) | 0.49 (inactive) | -0.621 | -1.52 (inactive) | -1.06 (inactive) | -0.493
CC(C)=CCCC(C)=CCON=C1C[C@@H](O)[C@@H](O)[C@@H]2[C@@H]3C(=O)N([C@@H](C)c4ccccc4)C(=O)[C@@H]3CC[C@@H]12 | -0.0368 (inactive) | 0.0794 | 0.336 (inactive) | -0.168 (inactive) | -0.291 (inactive) | 0.183 (inactive) | -0.814 | 0.311 (inactive) | -0.0815 (inactive) | -0.919
CC(CCC(=O)OC[C@H]1O[C@H](C#Cc2ccccc2)C=C[C@@H]1Oc1ccc(C)cc1)=NO[C@@H](C)c1cc(-c2c(C)cc(C)cc2C)no1 | 0.357 (inactive) | -0.0929 | 1.34 (inactive) | 0.674 (inactive) | 1.23 (inactive) | 0.221 (inactive) | 0.814 | 0.731 (inactive) | 0.344 (inactive) | 0.287
CC(C)=CCCC(C)=CCON=C1C[C@@H](O)[C@@H](O)[C@@H]2[C@@H]3C(=O)N(Cc4ccc5c(c4)OCO5)C(=O)[C@@H]3CC[C@@H]12 | 0.253 (inactive) | 0.0315 | 31.3 (active) | 5.69 (inactive) | 2.24 (inactive) | 1.46 (inactive) | -0.274 | -1.3 (inactive) | -0.0437 (inactive) | -2.6
CCOC(=O)[C@H](CC(C)C)NC(=O)CCC1CC(OC(=O)NCc2ccc3c(c2)OCO3)CC2(CCCC(COC(=O)NCCOC)O2)O1 (stereo not given in full) | -2.3 (inactive) | 0.292 | 1.3 (inactive) | 0.529 (inactive) | -0.535 (inactive) | 0.0508 (inactive) | -0.421 | -0.288 (inactive) | -0.0492 (inactive) | 0.144
CC[C@@H](c1ccccc1)n1c(=O)n2n(c1=O)[C@H]1[C@H](O)[C@@H]3O[C@@H]3C(=NOCc3ccccc3)[C@H]1CC2 | -1.08 (inactive) | 0.0004 | 2.18 (inactive) | 0.0656 (inactive) | 1.1 (inactive) | 0.454 (inactive) | 0.3 | 1.55 (inactive) | -0.989 (inactive) | 1.21
CON=C1c2cc(OC)ccc2O[C@H](c2cccc(OC)c2)[C@H]1O | 0.788 (inactive) | -0.0061 | 3.04 (inactive) | 0.72 (inactive) | -0.241 (inactive) | 0.245 (inactive) | 0.686 | -0.837 (inactive) | -0.406 (inactive) | -0.175
COc1ccc(OC[C@@H](CO)OC)cc1 | 0.261 (inactive) | -0.145 | -0.578 (inactive) | -0.348 (inactive) | -0.566 (inactive) | -0.389 (inactive) | -0.51 | 0.712 (inactive) | 0.422 (inactive) | 0.133
CCc1cc2c(nc1CC)CCN(CCC(C)=NOC(C)CN1CCCCc3nc(C)c(C)cc31)C2 (stereo not given) | -1.74 (inactive) | 0.131 | 5.84 (inactive) | 0.499 (inactive) | 1.54 (inactive) | 0.539 (inactive) | -0.408 | -3.06 (inactive) | -3.1 (inactive) | -2.84
COC(=O)C(C(=O)OC)C1CCCC(=O)C1 (stereo not given) | -1.06 (inactive) | -0.284 | 0.69 (inactive) | -0.176 (inactive) | 0.426 (inactive) | -0.29 (inactive) | 0.649 | -1.18 (inactive) | -1.61 (inactive) | 0.921
COc1ccc(COC(=O)NN=C2C[C@@H](O)[C@@H](O)[C@@H]3[C@@H]4C(=O)N(C[C@@H]5CCCO5)C(=O)[C@@H]4CC[C@@H]23)cc1 | 1.08 (inactive) | -0.235 | 3.44 (inactive) | 0.415 (inactive) | 1.3 (inactive) | 0.18 (inactive) | -0.0088 | -0.682 (inactive) | 0.995 (inactive) | -0.0772
O=C1[C@H]2[C@H]3[C@H](O)[C@H](O)CC(=NOCc4ccccc4)[C@H]3CC[C@H]2C(=O)N1C1CCCCC1 | -0.135 (inactive) | -0.0222 | 21.3 (active) | 2.36 (inactive) | 0.43 (inactive) | 0.842 (inactive) | -0.441 | -0.622 (inactive) | -1.09 (inactive) | -4.07
C#CCCCON=C1C[C@@H](O)[C@@H](O)[C@@H]2[C@@H]3C(=O)N(C4CCCCC4)C(=O)[C@@H]3CC[C@@H]12 | 0.0164 (inactive) | -0.276 | 1.17 (inactive) | -0.164 (inactive) | -0.492 (inactive) | 0.132 (inactive) | -0.25 | 1.13 (inactive) | 0.699 (inactive) | -0.0773
O=C1[C@H]2[C@H]3[C@H](O)[C@H](O)CC(=NOCc4ccccc4)[C@@H]3CC[C@H]2C(=O)N1c1cccc(Oc2ccccc2)c1 | 1.16 (inactive) | 0.082 | 2.88 (inactive) | 1.72 (inactive) | 1.19 (inactive) | 0.845 (inactive) | -0.116 | -1.11 (inactive) | 0.735 (inactive) | -1.18
CO[C@H]1COC(=O)[C@H](C)COC(=O)[C@H](C)NC(=O)CC=C[C@H]1C | 0.25 (inactive) | -0.101 | 0.212 (inactive) | 0.0618 (inactive) | -0.0422 (inactive) | -0.186 (inactive) | 0.0807 | 1.67 (inactive) | 0.299 (inactive) | -0.42
CCc1cc2c(nc1CC)CCN(CCC(C)=NOCC[C@@H]1C=C[C@H](OC(C)=O)[C@@H](COC(C)=O)O1)C2 | -0.842 (inactive) | 0.245 | 1.86 (inactive) | 0.724 (inactive) | 0.77 (inactive) | 0.269 (inactive) | -1.04 | -0.572 (inactive) | 0.615 (inactive) | 1.65
COc1ccc(COC(=O)NN=C2C[C@@H](O)[C@@H](O)[C@@H]3[C@@H]4C(=O)N(C[C@@H]5CCCO5)C(=O)[C@@H]4CC[C@H]23)cc1 | -0.39 (inactive) | 0.544 | 3.23 (inactive) | 0.632 (inactive) | 0.398 (inactive) | 0.548 (inactive) | -0.308 | -3.46 (inactive) | 0.223 (inactive) | 0.0239
CO[C@@H]1[C@H](O)CO[C@H]1C=Cc1ccccc1 | -0.0624 (inactive) | -0.0559 | 2.7 (inactive) | 0.178 (inactive) | 0.837 (inactive) | -0.0932 (inactive) | 0.722 | -0.403 (inactive) | -0.898 (inactive) | 1.23
O=C1C[C@H](c2ccccc2)[C@H](c2ccc(Br)cc2)O1 | -1.16 (inactive) | -0.464 | -0.142 (inactive) | -1.13 (inactive) | -0.0291 (inactive) | -1.6 (inactive) | 1.61 | 0.146 (inactive) | -0.255 (inactive) | -0.446
CC(CCN1CCCc2nc(C)c(C)cc21)=NO[C@@H](C)c1cn([C@H](CO)Cc2ccccc2)nn1 | 1.15 (inactive) | -0.193 | 0.202 (inactive) | 0.0178 (inactive) | 0.0882 (inactive) | 0.392 (inactive) | 0.137 | -0.588 (inactive) | 0.313 (inactive) | 0.351
CC=CC1=C(CO)[C@H](O)[C@H]2O[C@H]2[C@@H]1O | -0.412 (inactive) | -0.106 | -0.312 (inactive) | 0.367 (inactive) | -0.242 (inactive) | 0.172 (inactive) | -0.325 | 0.623 (inactive) | -0.191 (inactive) | 0.109
COC(=O)CC=C[C@@H](C)[C@@H](C=NOC[C@@H](C)[C@H](OCc1ccccc1)C(C)C)OC | 0.14 (inactive) | -0.29 | 2.17 (inactive) | 0.319 (inactive) | -0.728 (inactive) | -0.0741 (inactive) | 0.391 | 0.64 (inactive) | -0.614 (inactive) | -2.2
